Source: PubChem (National Center for Advancing Translational Sciences (NCATS))
The list is not random: actives were taken first. Their share in the collection is about 10%.
G9a inh = blocks human histone lysine methyltransferase G9a. Potency, µM (series often up to 102 µM), for the others: at the highest dose activity, negative = inhibition, hits mostly inhibitors. Q96KQ7. G9a H3K9 monomethylation, AlphaScreen, 2 h. AID 504332. hit rate 8.8% among 350,000; note: potency is the fitted concentration of half-maximal effect; % is set by controls: 0 for no effect and ±100 for the full control effect; nearly all actives have a fitted effect of over 75% in size
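Step 1: enzyme (final 20 nM) with compound, 15 min RT. Step 2: substrate peptide 500 nM and SAM 20 uM, 2 h RT. Step 3: anti-H3K9me1 antibody and AlphaScreen beads, 10 min, then plate read.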
Six1-Eya2 inh = blocks human Six1 binding to Eya2. Q15475+O00167. AlphaScreen GST-Six1/His-Eya2 binding, biochemical; active compounds read low. activity change, % (test concentration not listed). hit rate 0.56% among 360,000; in the data active = activity change below about -65%; inconclusive = mostly about -30% to -63%; note: % is set by controls: 0 for no effect and ±100 for the full control effect
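Six1/Eya2 binding was read as AlphaScreen signal after compounds were pinned into GST-Six1 plus His-tagged Eya2 (5X stock 250/500 nM) in pH 8.0 Tris/NaCl/TCEP buffer, beads added, then incubated 1 h, 37 C, dark.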
HP1b chromo inh = HP1-beta chromodomain-methylated histone interaction inhibition | AlphaScreen HP1-beta / biotin-H3K9me3 peptide binding | hit rate 0.56% among 390,000 | Potency, µM (series often up to 114 µM), for the others: at the top dose activity change, negative = inhibition, actives largely listed as inhibitors | P83916 | AID 540317; note: potency is the fitted concentration of half-maximal effect; nearly all actives have a fitted effect of over 70% in size
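AlphaScreen: HP1-beta (50 nM) preformed 30 min with biotin-H3(1-18)K9me3 peptide (50 nM) in PBS pH 7.4, 0.01% Tween-20. Compound added for 30 min at RT, then streptavidin donor/nickel chelate acceptor beads (10 ug/mL) for 30 min.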
JMJD2A Tudor = JMJD2A Tudor domain (human) inhibition; hit rate 4.4% among 390,000; AlphaScreen JMJD2A-Tudor / H3K4me3 peptide binding; Potency, µM (series often up to 114 µM), inactives show at the top dose activity change, negative = inhibition, usual class: inhibitors; AID 504339; note: potency is the fitted concentration of half-maximal effect; % is set by controls: 0 for no effect and ±100 for the full control effect; nearly all actives have a fitted effect of over 50% in size
Target sequence (O75164 whole entry, looked up, the tested form may be a part): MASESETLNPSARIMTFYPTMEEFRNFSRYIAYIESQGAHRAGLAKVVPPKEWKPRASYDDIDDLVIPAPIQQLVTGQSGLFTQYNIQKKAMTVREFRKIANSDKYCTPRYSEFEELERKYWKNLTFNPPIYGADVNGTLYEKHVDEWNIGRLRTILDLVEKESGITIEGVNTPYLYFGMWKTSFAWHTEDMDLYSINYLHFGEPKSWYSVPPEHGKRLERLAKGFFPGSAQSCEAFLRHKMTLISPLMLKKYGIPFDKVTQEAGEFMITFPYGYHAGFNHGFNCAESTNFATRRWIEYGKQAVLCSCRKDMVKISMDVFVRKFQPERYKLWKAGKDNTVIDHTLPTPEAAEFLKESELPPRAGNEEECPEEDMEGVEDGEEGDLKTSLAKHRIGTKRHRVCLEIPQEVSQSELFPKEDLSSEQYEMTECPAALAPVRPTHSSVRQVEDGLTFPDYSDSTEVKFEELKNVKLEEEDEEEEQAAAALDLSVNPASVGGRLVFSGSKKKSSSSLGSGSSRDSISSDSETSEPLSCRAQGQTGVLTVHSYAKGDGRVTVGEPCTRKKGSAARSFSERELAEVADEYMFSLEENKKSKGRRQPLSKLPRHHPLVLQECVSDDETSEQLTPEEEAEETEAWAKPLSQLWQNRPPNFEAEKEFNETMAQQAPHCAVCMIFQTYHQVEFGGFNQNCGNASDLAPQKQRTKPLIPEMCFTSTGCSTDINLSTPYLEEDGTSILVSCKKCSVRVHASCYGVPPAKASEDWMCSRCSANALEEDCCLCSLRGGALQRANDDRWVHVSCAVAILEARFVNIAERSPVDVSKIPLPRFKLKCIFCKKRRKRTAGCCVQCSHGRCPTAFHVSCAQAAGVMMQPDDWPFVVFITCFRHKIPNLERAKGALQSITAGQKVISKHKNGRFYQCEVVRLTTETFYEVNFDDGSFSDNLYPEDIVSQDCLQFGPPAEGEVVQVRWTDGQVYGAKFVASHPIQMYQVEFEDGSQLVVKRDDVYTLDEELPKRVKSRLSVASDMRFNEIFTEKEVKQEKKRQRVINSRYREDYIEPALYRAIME
BAZ2B inh = blocks human BAZ2B. AlphaScreen BAZ2B-H3K14Ac peptide displacement. Potency, µM (series often up to 114 µM), for the others: at the top dose activity change, negative = inhibition, usual class: inhibitors. hit rate 4.4% among 360,000; note: potency is the fitted concentration of half-maximal effect; % is set by controls: 0 for no effect and ±100 for the full control effect; nearly all actives have a fitted effect of over 60% in size
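AlphaScreen luminescence quantifies BAZ2B engagement of H3K14Ac peptide; the protein and biotinylated peptide are both at 50 nM final, buffer PBS pH 7.4 with 0.01% Tween-20, all steps at room temperature.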
CtBP-E1A inh = blocks the CtBP interaction with E1A | AlphaScreen GST-E1A/His-CtBP binding, 1536-well; active compounds read low | activity change, % (no concentration beside the values) | hit rate 0.49% among 340,000; in the data active = activity change below about -65%; inconclusive = mostly about -30% to -63%; note: % is set by controls: 0 for no effect and ±100 for the full control effect
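Protein mix (5X: 125 nM each GST-E1A, His-CtBP) was incubated with pinned compound 2 h at 37 deg C in dark, in 50 mM Tris pH 8.0 buffer with 300 mM NaCl. Glutathione donor and nickel acceptor beads followed; AlphaScreen signal read after 1 h.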
An asterisk follows results filed as active; ? = inconclusive; . = no result shown; ! = a repeat was not active; [ ] = dose if it differs, or a comment. Unless noted, calls come from the whole dose curve; as a rule, active = well fitted inhibition curve with a large enough effect; inconclusive = small, poorly fitted or top-dose-only effect; inactive = no such curve, though single readings can be large or run the other way.

SMILES	G9a inh	Six1-Eya2 inh	HP1b chromo inh	JMJD2A Tudor	BAZ2B inh	CtBP-E1A inh
O=C1N(c2ccccc2)c2ccccc2C1(Cc1ccncc1)Cc1ccncc1	13µM*!	11	32%	-13%	?	0
COc1ccc(Cl)cc1NC(=O)c1ncn(-c2ccccc2)n1	1%[59 µM]	.	29%	-20%	4%	.
CCC(CC)N1CCN(S(=O)(=O)c2ccc(OC)cc2)CC1	3.5µM*	8	?	1.6µM*	50µM*	-3
COc1ccc(C(=O)Nc2nc3nc(-c4ccccc4)cc(=O)n3[nH]2)cc1	?	-17	37%	-13%	12%	-8
Cc1cccc(C(=O)Nc2nnc(C3=COCCO3)o2)c1	7%	-28	23%	40µM*	7.9µM*	0
Cc1cc(C)c(NC(=O)c2cc3c(=O)n4ccccc4nc3n2C)c(C)c1	1%[59 µM]	.	32%	-12%	2%	.
CCN(CCCNC(=O)C1CCC(=O)N1Cc1ccccc1Cl)c1cccc(C)c1 (configuration not stated)	45µM*	-11	1%	-30%	?	-8
COc1cc(OC)cc(C(=O)Nc2ccc(S(=O)(=O)N3CCCCC3c3cccnc3)cc2)c1 (configuration not stated)	-7%[59 µM]	.	8%[57 µM]	-20%	-17%	.
O=S(=O)(c1ccccc1)c1nc(-c2ccco2)oc1N1CCOCC1	6%[2.33 µM]	5	3%	-22%	-24%	9
Cc1nnc(NC(=O)CC(C)c2ccccc2)s1 (configuration not stated)	.	1	32%	8%	8%	12
CSc1ccccc1-c1n[nH]c(=S)o1	6.3µM*	7	-3%	?	-10%	-30
O=[N+]([O-])c1cc(Br)cc(C=Nc2ccc3c(c2)OCO3)c1O	45µM*	-1	-13%	?	45µM*	.
COc1ccc(-c2cc(C(F)(F)F)nc(SCCC(=O)Nc3ccc(F)cc3F)n2)cc1	-31%[59 µM]	.	27%	2%	0%	.
S=c1[nH]nc(-c2ccccc2)n1/N=C/c1ccc(-c2ccccc2Cl)o1	?	?	-15%	?	-13%	-21
COc1ccc(/C=C/C(=O)NC(=S)NNC(=O)c2cccs2)cc1OC	?	-11	23%	14%	10%	-2
CC(C)CN(CCCNC(=O)c1cn(C)c2ccc(S(=O)(=O)N(C)C3CCCCC3)cc2c1=O)CC(C)C	2%[59 µM]	.	13%	-14%	.	.
Cc1cc(C(C)C)n2c(nc3ccccc32)c1C#N	33%	.	.	.	1%	.
O=C(CCCCCN1C(=O)CCC1=O)Nc1ncn[nH]1	13%[12.7 µM]	-4	47%	50µM*	50µM*	14
Cc1ccccc1-c1nnc(SCC(=O)N(CC(C)C)c2c(N)n(CC(C)C)c(=O)[nH]c2=O)n1C	50µM*	3	24%	15%	-7%	8
CN(C(=O)COc1ncnc2sccc12)c1ccccc1	-41%	-3	49%	-11%	-1%	6
CCOC(=O)c1c(C)oc2c1c(C=NCc1ccccn1)c(O)c1ccccc12	?	-75*	-20%	?	?	-1
CCc1nnc(NC(=O)c2cc(-c3ccccn3)nc3ccccc23)s1	?	-15	26%	-14%	?	.
CN(C)/C=N/c1nc(Sc2ccc(C(F)(F)F)cc2[N+](=O)[O-])n[nH]1	-1%	16	11%	-10%	-2%	-21
COc1c(C)cccc1C(=O)Nc1ccc(OCC(=O)N2CCOCC2)cc1C	-7%	3	45%	-3%	56µM*	-2
Cc1ccc(CNC(=O)c2nc(SCc3ccc(F)cc3)ncc2Cl)cc1	9%[59 µM]	.	3%	-14%	1%	.
CN1CCN(S(=O)(=O)c2cccc(C(=O)Nc3sccc3C(N)=O)c2)CC1	?	-77*	-3%	-34%	-39%	-80*
